Experimental data: PubChem BioAssay AID1159580 (chemical genetic matrix, 2015)
“And” between values parts separate entries of the source, which are not always exact repeats. Equal values may be shown once. Screen size: about 5,500 compounds; about 2,000 (36%) were called active. About 18% were inconclusive and are not listed. Rule as the data show it: active = normalized growth mostly below about 0.91 (no sharp cut-off); inconclusive = no clear call, values can overlap the other calls; inactive = mostly above about 0.92. This is one part of the list.

Assay: chemical genetic growth profiling, strain panel (AID 1159580);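 also: tested at 20 µM; growth read once vehicle control cultures reached saturation at 30 °C; 1 = growth at the plate median or of vehicle wells; lower values mean less growth of the strain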
Conditions: S. cerevisiae deletion strains, growth OD

Measured: normalized growth

Oc1ccc(Cl)cc1
inactive: locus YAL013W, strain DEP1, hits give low values 0.992 | locus YAL021C, strain ccr4, hits give low values 1.01 | locus YAL026C, strain drs2, hits give low values 1.03 | locus YAL030W, strain snc1, hits give low values 1.01 | locus YBL061C, strain skt5, hits give low values 1.01 | locus YBR009C, strain hhf1, hits give low values 1.01 | locus YBR021W, strain FUR4, hits give low values 0.971 | locus YBR023C, strain chs3, hits give low values 1.01 | locus YBR171W, strain sec66, hits give low values 1.02 | locus YBR229C, strain ROT2, hits give low values 0.986 | locus YBR231C, strain swc5, hits give low values 1 | locus YBR279W, strain paf1, hits give low values 1.01 | locus YCL011C, strain gbp2, hits give low values 1.01 | locus YCL016C, strain dcc1, hits give low values 1.02 | locus YCL029C, strain bik1, hits give low values 0.976 | locus YCL061C, strain MRC1, hits give low values 1.02 | locus YCL069W, strain vba3, hits give low values 1.01 | locus YCR088W, strain abp1, hits give low values 1.01 | locus YDL005C, strain med2, hits give low values 1.01 | locus YDL035C, strain GPR1, hits give low values 0.987 | locus YDL040C, strain nat1, hits give low values 1.01 | locus YDL074C, strain BRE1, hits give low values 1.01 | locus YDL101C, strain DUN1, hits give low values 0.985 | locus YDL134C, strain PPH21, hits give low values 0.975 | locus YDL185W, strain tfp1, hits give low values 0.98 | locus YDL192W, strain arf1, hits give low values 0.977 | locus YDR001C, strain nth1, hits give low values 1.01 | locus YDR069C, strain doa4, hits give low values 0.992 | locus YDR101C, strain arx1, hits give low values 0.973 | locus YDR137W, strain rgp1, hits give low values 1.04 | locus YDR159W, strain sac3, hits give low values 0.981 | locus YDR162C, strain NBP2, hits give low values 0.995 | locus YDR195W, strain ref2 1.02 | locus YDR297W, strain sur2, hits give low values 1.01 | locus YDR318W, strain mcm21, hits give low values 0.977 | locus YDR334W, strain swr1, hits give low values 1.01 | locus YDR335W, strain msn5, hits give low values 1 | locus YDR388W, hits give low values 0.962 | locus YDR392W, strain spt3, hits give low values 0.956 | locus YDR502C, strain sam2, hits give low values 0.979 | locus YEL003W, strain gim4, hits give low values 1.01 | locus YEL037C, strain rad23, hits give low values 1.01 | locus YEL061C, strain CIN8 (second series), hits give low values 1.01 | locus YEL061C, strain CIN8, hits give low values 0.993 | locus YER015W, strain faa2, hits give low values 1.01 | locus YER016W, strain bim1, hits give low values 0.997 | locus YER110C, hits give low values 0.973 | locus YER111C, strain swi4, hits give low values 1.01 | locus YER155C, strain BEM2 (second series), hits give low values 1.02 | locus YER155C, strain BEM2, hits give low values 0.987 | locus YER167W, strain BCK2, hits give low values 0.984 | locus YFR010W, strain ubp6, hits give low values 1 | locus YGL078C, strain dbp3, hits give low values 0.978 | locus YGL086W, strain mad1, hits give low values 1 | locus YGL167C, strain pmr1, hits give low values 1 | locus YGL173C, strain kem1, hits give low values 1 | locus YGL227W, strain vid30, hits give low values 1.01 | locus YGL240W, strain doc1, hits give low values 1 | locus YGL248W, strain PDE1, hits give low values 0.991 | locus YGL253W, strain hxk2, hits give low values 1.02 | locus YGR135W, strain pre9, hits give low values 0.978 | locus YGR229C, strain SMI1, hits give low values 0.996 | locus YGR252W, strain gcn5, hits give low values 1.05 | locus YHR013C, strain ard1, hits give low values 1.03 | locus YHR027C, strain rpn1, hits give low values 1.01 | locus YHR030C, strain SLT2, hits give low values 0.99 and 0.965 | locus YHR079C, strain IRE1 (second series), hits give low values 0.966 | locus YHR079C, strain IRE1, hits give low values 0.966 | locus YHR094C, strain hxt1, hits give low values 0.974 | locus YHR129C, strain ARP1, hits give low values 0.998 | locus YHR142W, strain chs7, hits give low values 1.02 | locus YHR200W, strain rpn10, hits give low values 0.98 | locus YIL066C, strain RNR3, hits give low values 0.992 | locus YIL073C, strain SPO22, hits give low values 0.942 | locus YIL125W, strain kgd1, hits give low values 0.975 | locus YIR030C, strain dcg1, hits give low values 0.98 | locus YJL092W, strain hpr5, hits give low values 1.02 | locus YJL095W, strain BCK1 (second series), hits give low values 1.01 | locus YJL095W, strain BCK1, hits give low values 1.01 and 0.962 | locus YJL115W, strain asf1, hits give low values 1.02 | locus YJL129C, strain trk1, hits give low values 0.99 | locus YJL134W, strain LCB3, hits give low values 0.991 | locus YJL154C, strain vps35, hits give low values 1.01 | locus YJL164C, strain tpk1, hits give low values 1 | locus YJL166W, strain qcr8, hits give low values 1.02 | locus YJL168C, strain set2, hits give low values 0.978 | locus YJL187C, strain SWE1 (second series), hits give low values 0.986 | locus YJL187C, strain SWE1, hits give low values 1.02 | locus YJR043C, strain POL32, hits give low values 1 | locus YJR066W, strain TOR1, hits give low values 0.934
